Measured potencies and affinities stand elsewhere.
What follows are molecules tested on Klebsiella pneumoniae. Details: Concentration 20 uM; ASSAY_TEST Inhibition of Bacterial Growth; detection method Absorption (OD600); MEDIA CAMHB; plate type 384well; NBS; CORNING #3640; time 18 hr.

| SMILES | Inhibition |
| --- | --- |
| Clc1ccc2nc3ccccc3cc2c1 | 9.96% |
| O=C(c1ccccc1)c1ccc[nH]1 | 11.78% |
| CC(=O)Oc1c(C)c(OC(C)=O)c2c(c1C(C)=O)OC1CC(=O)C(C(C)=O)=C(O)C21C (stereo not drawn) | 8.45% |
| CN(C)CCCN1c2ccc3ccccc3c2Sc2cccc(Cl)c21 | 8.34% |
| Oc1cc(CNC2CCCCC2)c(O)cc1CNC1CCCCC1 | 11.38% |
| CC(NC(=O)c1ccc(Cl)c(Cl)c1)c1ccc(-c2ccccc2)cc1 (stereo not drawn) | 14.03% |
| Cc1nccnc1Sc1ccccc1 | 5.26% |
| CC(C)COc1nc2c(c(=O)n(C)c(=O)n2C)n1C | 5.36% |
| CC(C)(C)c1ccc(OCC(=O)O)cc1 | 8.68% |
| Cc1cc(O)cc2c1[C@H]1CC[C@]3(C)C(=O)CC[C@H]3[C@@H]1C=C2 | -0.57% |
| CC(=O)OCCn1c2nc(=O)[nH]c(=O)c-2nc2cc(C)c(C)cc21 | 3.5% |
| Nc1ncnc(N2CCOCC2)n1 | 0.72% |
| Cc1ccc(/N=N/c2ccc(N)cc2C)c(S(N)(=O)=O)c1 | 0.06% |
| CCN(CC)CCNC(=O)C(Cl)=C1C(Cl)=C(Cl)C(Cl)=C1Cl | 29.33% |
| Cc1cc(C)n(C(=N)NC(=O)c2ccccc2)n1 | 6.77% |
| NC(=O)C1=C(N)c2ccccc2C1c1ccccc1 (stereo not drawn) | 1.18% |
| CCCCCCC(C)OC(=O)c1ccccc1C(=O)O (stereo not drawn) | 24.05% |
| CCOc1ccc(NC(=O)c2cc3ccccc3cc2O)cc1 | 2.5% |
| NC(CSC1(c2cccc3ccccc23)c2ccccc2-c2ccccc21)C(=O)O (stereo not drawn) | 13.19% |
| Oc1nc2[nH]c(Cl)nc(Cl)c-2n1 | 9.63% |

| SMILES | Inhibition |
| --- | --- |
| CC(=O)Oc1ccc(OC(C)=O)c2c1CC1(C)OC1(C)C2 (stereo not drawn) | 9.63% |
| COc1cccc(/C=C2\CCc3ccccc3C2=O)c1 | 8.43% |
| COC(=O)c1c[n+]([O-])ccc1OC | 7.09% |
| CCCCSc1cc(O)nc(N)n1 | 10.64% |
| c1ccc2c(c1)Oc1cccc3cccc-2c13 | 8.47% |
| O=C(Nc1ccc2ccccc2c1)c1ccc(Cl)cc1Cl | -0.53% |
| COc1cc(/N=N/c2ccccc2C(=O)O)ccc1O | 12.27% |
| Cc1ccn2c(C(C)O)nnc2c1 (stereo not drawn) | 2.31% |
| O=C1NCN(CCO)CN1 | 4.75% |
| O=C(Nc1ccc(C(=O)O)c(O)c1)c1ccccc1 [BENZOYLPAS] | 3.36% |
| COc1ccc(Nc2cc(Cl)ccc2C(=O)O)cn1 | 20.74% |
| Cc1c(COC(=O)NC(C)C)c(COC(=O)NC(C)C)c2n1CS(=O)(=O)C2 | 15.71% |
| C=CCNC(=S)N1CCN(c2ccccc2Cl)CC1 | 17.35% |
| Nc1ccc(C(=O)Nc2ccc(NC(=O)c3ccco3)c(O)c2)cc1 | 17.4% |
| O=C(O)c1ccccc1-c1ccccc1C(=O)Nc1ccc2oc(=O)c3ccccc3c2c1 | 11.43% |
| O=[N+]([O-])c1ccc(-c2ncc(-c3ccc(Br)cc3)o2)cc1 | 5.71% |
| S=C(Sc1ccc(Cl)cc1)Sc1ccc(Cl)cc1 | 7.47% |
| CN(C)S(=O)(=O)Nc1cccc(Br)c1 | 2.53% |
| CSc1nc(N)c(C(=O)Nc2ccc([N+](=O)[O-])cc2)s1 | 8.8% |

The molecules below were run on Candida albicans. Details: 20 µM.

| SMILES | Inhibition |
| --- | --- |
| Clc1ccc2nc3ccccc3cc2c1 | 5.41% |
| O=C(c1ccccc1)c1ccc[nH]1 | 2.09% |
| CC(=O)Oc1c(C)c(OC(C)=O)c2c(c1C(C)=O)OC1CC(=O)C(C(C)=O)=C(O)C21C (stereo not drawn) | 3.77% |
| CN(C)CCCN1c2ccc3ccccc3c2Sc2cccc(Cl)c21 | 0.69% |
| Oc1cc(CNC2CCCCC2)c(O)cc1CNC1CCCCC1 | 5.97% |
| CC(NC(=O)c1ccc(Cl)c(Cl)c1)c1ccc(-c2ccccc2)cc1 (stereo not drawn) | -5.14% |
| Cc1nccnc1Sc1ccccc1 | 7.15% |
| CC(C)COc1nc2c(c(=O)n(C)c(=O)n2C)n1C | 2.67% |
| CC(C)(C)c1ccc(OCC(=O)O)cc1 | 8.84% |
| Cc1cc(O)cc2c1[C@H]1CC[C@]3(C)C(=O)CC[C@H]3[C@@H]1C=C2 | 12.1% |
| CC(=O)OCCn1c2nc(=O)[nH]c(=O)c-2nc2cc(C)c(C)cc21 | -0.26% |
| Nc1ncnc(N2CCOCC2)n1 | 2.01% |
| Cc1ccc(/N=N/c2ccc(N)cc2C)c(S(N)(=O)=O)c1 | 2.21% |
| CCN(CC)CCNC(=O)C(Cl)=C1C(Cl)=C(Cl)C(Cl)=C1Cl | 1.86% |
| Cc1cc(C)n(C(=N)NC(=O)c2ccccc2)n1 | 6.7% |
| NC(=O)C1=C(N)c2ccccc2C1c1ccccc1 (stereo not drawn) | 4.94% |
| CCCCCCC(C)OC(=O)c1ccccc1C(=O)O (stereo not drawn) | 18.6% |
| CCOc1ccc(NC(=O)c2cc3ccccc3cc2O)cc1 | 7.38% |
| NC(CSC1(c2cccc3ccccc23)c2ccccc2-c2ccccc21)C(=O)O (stereo not drawn) | 7.56% |
| Oc1nc2[nH]c(Cl)nc(Cl)c-2n1 | -2.33% |

| SMILES | Inhibition |
| --- | --- |
| CC(=O)Oc1ccc(OC(C)=O)c2c1CC1(C)OC1(C)C2 (stereo not drawn) | -0.12% |
| COc1cccc(/C=C2\CCc3ccccc3C2=O)c1 | 9.78% |
| COC(=O)c1c[n+]([O-])ccc1OC | -2.55% |
| CCCCSc1cc(O)nc(N)n1 | -1.45% |
| c1ccc2c(c1)Oc1cccc3cccc-2c13 | 7.02% |
| O=C(Nc1ccc2ccccc2c1)c1ccc(Cl)cc1Cl | -0.67% |
| COc1cc(/N=N/c2ccccc2C(=O)O)ccc1O | -1.22% |
| Cc1ccn2c(C(C)O)nnc2c1 (stereo not drawn) | -1.79% |
| O=C1NCN(CCO)CN1 | 0.72% |
| O=C(Nc1ccc(C(=O)O)c(O)c1)c1ccccc1 [BENZOYLPAS] | 6.26% |
| COc1ccc(Nc2cc(Cl)ccc2C(=O)O)cn1 | 22.9% |
| Cc1c(COC(=O)NC(C)C)c(COC(=O)NC(C)C)c2n1CS(=O)(=O)C2 | 3.64% |
| C=CCNC(=S)N1CCN(c2ccccc2Cl)CC1 | 32.7% |
| Nc1ccc(C(=O)Nc2ccc(NC(=O)c3ccco3)c(O)c2)cc1 | 3.85% |
| O=C(O)c1ccccc1-c1ccccc1C(=O)Nc1ccc2oc(=O)c3ccccc3c2c1 | 17.8% |
| O=[N+]([O-])c1ccc(-c2ncc(-c3ccc(Br)cc3)o2)cc1 | 5.85% |
| S=C(Sc1ccc(Cl)cc1)Sc1ccc(Cl)cc1 | 2.15% |
| CN(C)S(=O)(=O)Nc1cccc(Br)c1 | 4.88% |
| CSc1nc(N)c(C(=O)Nc2ccc([N+](=O)[O-])cc2)s1 | 7.49% |

From ChEMBL document CHEMBL4296182, “CO-ADD screening of NIH NCI Diversity Set V”
